Records with an inconclusive call do not appear. The source made the active and inactive calls. The call rests on the fitted dose curve; in most records, active means well fitted activation curve with a large enough effect in the main read-out, with a control signal flat; inconclusive means small, poorly fitted or top-dose-only effect, or effect the other way, or a change in a side signal; inactive means no such curve, though single readings can be large or run the other way.
Potency means the concentration at half of the fitted maximal effect.

Thyrotropin receptor (Homo sapiens), sequence (P16473 whole entry, looked up): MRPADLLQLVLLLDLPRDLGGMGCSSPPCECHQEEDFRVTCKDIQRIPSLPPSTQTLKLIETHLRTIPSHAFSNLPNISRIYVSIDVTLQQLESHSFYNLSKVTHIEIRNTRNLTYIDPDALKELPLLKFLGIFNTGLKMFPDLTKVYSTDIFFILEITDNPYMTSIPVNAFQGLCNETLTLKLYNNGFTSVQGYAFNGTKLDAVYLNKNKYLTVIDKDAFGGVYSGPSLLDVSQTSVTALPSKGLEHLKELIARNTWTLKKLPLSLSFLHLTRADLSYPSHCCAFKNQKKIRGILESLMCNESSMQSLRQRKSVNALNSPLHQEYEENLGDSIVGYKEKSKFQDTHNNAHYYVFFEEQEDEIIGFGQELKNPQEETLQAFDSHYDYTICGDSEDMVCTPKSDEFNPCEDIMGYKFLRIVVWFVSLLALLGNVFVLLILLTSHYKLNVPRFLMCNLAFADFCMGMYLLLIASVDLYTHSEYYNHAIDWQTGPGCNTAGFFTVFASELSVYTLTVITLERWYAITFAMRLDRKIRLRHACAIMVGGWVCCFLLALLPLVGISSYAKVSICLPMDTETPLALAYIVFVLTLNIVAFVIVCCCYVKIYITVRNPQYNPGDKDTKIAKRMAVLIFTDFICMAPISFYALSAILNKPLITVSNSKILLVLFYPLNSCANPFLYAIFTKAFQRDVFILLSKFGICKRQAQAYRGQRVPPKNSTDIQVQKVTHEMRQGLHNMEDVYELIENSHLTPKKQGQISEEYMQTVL

The assay has as its target Thyrotropin receptor (Homo sapiens) (UniProt P16473). In words: Confirmation Concentration-Response Assay for Agonists of the Thyroid Stimulating Hormone Receptor. On activation: % of control where 0% means no effect. Particulars: HEK293 TSHR-CNG cells, membrane potential dye, cAMP; series mostly up to 25.6 µM; activation: at the top concentration. The source says: NIH Chemical Genomics Center [NCGC] NIH Molecular Libraries Screening Centers Network [MLSCN] MLSCN Grant: 1 X01 MH080680-01 PI Name: Dr. Marvin Gershengorn, NIH NCGC Assay Overview: Thyroid Stimulating Hormone Receptor TSH is an alpha/beta heterodimeric glycoprotein hormone secreted from the anterior pituitary gland which belongs to the glycoprotein hormone family. The actions of TSH are mediated by a seven-transmembrane receptor, which upon TSH binding couples preferentially to the G-alpha (s) protein (Gs), resulting in activation of adenylate cyclase and increase in cyclic adenosine 3', 5' monophosphate (cAMP). The TSH receptor (THSR) is mainly expressed in thyroid follicular cells and regulates their growth and function. Recombinant TSH is used to activate TSHR in patients with thyroid cancer receiving thyroid hormone suppression therapy and to screen for residual tumor after surgery, but it is expensive and must be administered intramuscularly. An orally active small molecule TSHR agonist would serve as an invaluable research tool for studying TSHR pharmacology and physiology, and would have multiple advantages in therapeutic settings. However, no selective small molecule agonist of the TSH receptor exists, and no small molecule screen for TSHR agonists has ever been reported. This cell based assay utilized a cyclic nucleotide gated ion channel (CNG) as a biosensor for cAMP induction by potential TSHR agonists. TSHR cell line HEK 293 cells stably expressing the TSHR as well as a modified CNG were purchased from BD biosciences. Stimulation of cAMP production causes the CNG to open and subsequent membrane depolarization to occur. A fluorescent membrane potential dye (BD biosciences) was utilized to detect cAMP stimulation in TSHR cells. The cells were maintained in DMEM medium (Invitrogen) containing 10 % FBS (Hyclone), 100 units/ml Penicillin, 100 ug/ml Streptomycin (Invitrogen), and 250 ug/ml Geneticin (Invitrogen) and 1 ug/ml Puromycin (Invitrogen) at 37C in 5% CO2. HEK 293 cells expressing CNG but without TSHR (parental cells) were used in concert to control for compounds signaling through endogenous receptors and targets of HEK 293 cells.
NCGC Assay Protocol Summary: High Throughput Screening. Freshly passaged cells (TSHR or parental) were dispensed into 1536-well assay plates at 4 ul/well in DMEM containing phenol red (Invitrogen), 10% FCS (Hyclone), and 100 units/ml Penicillin, 100 ug/ml Streptomycin (Invitrogen) and incubated at 37 C with 5% CO2 for 20 to 36 hrs before the robotic screening. The screen was initiated by addition of 4 ul/well membrane potential dye containing 100 uM RO 20-1724 (Sigma Aldrich), followed by 60 min incubation at room temperature to allow for dye equilibration across the cell membrane. 23 nl/well compound or control was then added to the assay plates, which were incubated for additional 30 min before reading a Envision fluorescence plate reader (Perkin Elmer) in bottom-read mode for fluorescence intensity (emission at 590 nm). Keywords: Thyroid-stimulating hormone TSH, TSHR, TSHR agonist, quantitative high throughput screening, qHTS, HTS, probe identification, CNG, cAMP, cyclic nucleotide gated ion channel PubChem
For the compound `O=C1C=C(NCc2ccccc2)C2(CCCCC2)O1`, the “activation” value was -18.9% (inactive).

Turning to `CN1C(=O)N(C)C2(c3ccccc3)Nn3c(s/c(=C/c4ccco4)c3=O)=NC12c1ccccc1` (stereo not given), the “activation” value was 11.9% [at 32.9 µM] (inactive).

With `CCC(C)(C)n1nnnc1CN(Cc1ccco1)Cc1cc2cc3c(cc2[nH]c1=O)OCO3`, the “activation” value is -17.7% [at 32.9 µM] (inactive).

Take `CCc1ccccc1NC1=NCC(=O)N1Cc1ccc(OC)cc1`: the Potency was 12.6 µM (active).

Turning to `Cc1nn(-c2ccccc2)c(N2CCCC2)c1/C=N/n1cnc2scc(-c3ccccc3)c2c1=O`, the Potency was 1.58 µM (active).

As for `O=C(CN(Cc1ccc(F)cc1)S(=O)(=O)c1ccccc1)N1CCCCC1`, the Potency is 10 µM (active).

For `NC(=O)c1nsc(C(=O)N(CC(=O)NCc2ccc3c(c2)OCO3)C2CCCC2)c1N`, the Potency is 12.6 µM (active).

As for `Cc1ccccc1NC(=O)CSc1nnc(-c2ccoc2C)n1CCc1ccccc1`, the Potency is 6.31 µM (active).

Consider `c1ccc(-n2cnc3cc(NCc4ccncc4)ccc32)cc1`, for which the “activation” value is -27.2% (inactive).

Regarding `Cc1ccccc1-c1nc(CN2CCC(C(=O)N3CCN(c4ccccn4)CC3)CC2)c(C)o1`, the “activation” value was 3.04% (inactive).

On to `NC(=O)c1nsc(C(=O)N(CC(=O)NCc2ccc3c(c2)OCO3)C2CCCCC2)c1N`, for which the Potency was 1.26 µM (active).

Take `Cc1ccc(S(=O)(=O)N2CCC(C(=O)NCCCN3CCCCCC3)CC2)cc1`: the “activation” value was 13.1% [at 32.9 µM] (inactive).

Consider `CCSCCOC(=O)C1=C(C)N(C)C(=O)NC1c1cc(OC)ccc1OC` (stereo not given), for which the “activation” value is 24.2% [at 32.9 µM] (inactive).

As to `CC(=O)N1CCCc2cc(S(=O)(=O)N(CC(C)C)CC(C)C)ccc21`, the Potency was 12.6 µM (active).

As to `Cc1cc(-n2c(C)cc(C(=O)CSc3nnnn3-c3ccc(Cl)cc3)c2C)no1`, the Potency was 3.98 µM (active).

For the compound `Cc1cnc(NC(=O)c2ccc3c(c2)C(=O)N(Cc2ccco2)C3=O)s1`, the “activation” value is -33.1% (inactive).

Regarding `CC1(C)c2ccccc2N2CCC(=O)NC21/C=C/c1ccco1` (stereo not given), the Potency was 6.31 µM (active).

For the compound `Cc1nc2ccc(Br)cn2c(=O)c1Cl`, the “activation” value was 24.6% (inactive).

In the case of `O=C(Nc1ccc(N2CCOCC2)cc1)C1CC1`, the “activation” value was 14.8% (inactive).

Regarding `CCOc1ccc(N(CC(=O)NC(C)(C)C)S(=O)(=O)c2c(C)noc2C)cc1`, the “activation” value is 16.8% (inactive).

Consider `Cc1ccc(N(CC(=O)NCc2ccco2)S(=O)(=O)c2ccccc2)cc1`, for which the Potency is 12.6 µM (active).

`COc1ccc(S(=O)(=O)NCCC(=O)NCc2ccc(F)cc2)cc1`: the “activation” value is 1.97% [at 32.9 µM] (inactive).

Take `COc1cccc(C2CC(c3ccccc3OC)n3nc(N)nc3N2)c1` (stereo not given): the “activation” value was 15.4% (inactive).

For `CCOC(=O)c1ccc(NC(=O)c2ccc(CN3CCOCC3)cc2)cc1`, the “activation” value is -4.24% [at 32.9 µM] (inactive).

Take `Cc1cc(C)nc(N(C#N)CC(=O)N2CCC(C(N)=O)CC2)n1`: the “activation” value is 8.57% [at 32.9 µM] (inactive).

As for `O=C1c2ccccc2C(=O)N1Cc1nc(-c2ccccc2)no1`, the “activation” value was 15.1% (inactive).

On to `Oc1ccccc1-c1cc(C(F)(F)C(F)F)nc(-c2ccccc2)n1`, for which the Potency was 7.94 µM (active).

For `Cc1occc1-c1nnc(SCC(=O)NCc2ccc3c(c2)OCO3)n1CC(C)C`, the Potency was 12.6 µM (active).

Regarding `Cc1ccc2nc(SCC(=O)O)nc(C)c2c1`, the “activation” value is -143% (inactive).

With `CN1C(=O)C2C=CC1C1C(=O)N(c3ccccc3)C(=O)C21` (stereo not given), the “activation” value was 7.27% (inactive).

In the case of `Cn1cccc1Cc1nnc(SCC(N)=O)n1CCc1ccccc1`, the “activation” value was -17.3% (inactive).

For the compound `O=c1c2ccccc2ncn1-c1ccc2c(c1)OCCO2`, the “activation” value is 13.2% (inactive).

As to `Cc1cc(SCNC(=O)c2ccccc2)ncn1`, the “activation” value is 9.24% (inactive).

For `CC1(C)c2ccccc2N2CC(=O)NC21/C=C/c1ccco1` (stereo not given), the Potency is 12.6 µM (active).

Consider `CCOC(=O)N1CCC(NC(=O)c2ccc(CNS(=O)(=O)c3ccc(F)cc3)cc2)CC1`, for which the “activation” value is 18% [at 32.9 µM] (inactive).

For `Cc1ccc(-n2nc(-c3ccc(N)cc3)cc2N)cc1`, the “activation” value was -50.8% (inactive).

As to `O=C(COC(=O)C12CC3CC(CC(C3)C1)C2)NCc1ccco1`, the Potency is 2 µM (active).

`O=C(C1COc2ccccc2O1)N1CCCC1` (stereo not given): the “activation” value was -9.39% (inactive).

Take `O=C(COC(=O)C1c2ccccc2Oc2ccccc21)Nc1ccc2c(c1)OCO2`: the Potency is 12.6 µM (active).

`COc1ccc(CNc2nc(SC)n[nH]2)cc1OC`: the “activation” value was 13.1% (inactive).
